Here are results for nine compounds from PubChem BioAssay.

Calls of active or inactive are those of the source. Unless noted, no rule for the calls is given here.

Test [1] is described as follows: compound effects on lung adenocarcinoma cell viability – A549, calcein-AM fluorescence, 48 h, basal, profiling panel (AID 1162). Also: test concentration not given here. As to conditions: higher = more signal.
Test [2] in a line: compound effects on differentiated 3T3-L1 adipocyte viability – cell-based, 3T3-L1 adipocytes, calcein-AM fluorescence, 48 h, basal, profiling panel (AID 1163). Also: test concentration not given here. As to conditions: 3T3-L1 adipocytes viability, higher = more signal.
The nature of test [3]: compound effects on hepatocellular carcinoma cell viability – HepG2, calcein-AM fluorescence, 48 h, basal, profiling panel (AID 1164). Also: test concentration not given here. The following applies: higher = more signal.
A short description of test [4]: compound effects on multiple myeloma cell viability – MM1S, calcein-AM fluorescence, 48 h, basal, profiling panel (AID 1165).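 Also: viability of MM1S multiple myeloma cells under basal unstimulated conditions; test concentration not given here.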 The following applies: higher = more signal.
Test [5] is described as follows: calcein-AM signal in unstimulated myeloma cells – cell-based, calcein-AM fluorescence, 48 h, PK04 Diversity Set, profiling panel (AID 1166).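 Also: cells grown under basal conditions without added stimulus; test concentration not given here.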 The following applies: RPMI8226 myeloma viability, higher = more signal.
A short description of test [6]: JC-1 mitochondrial signal, unstimulated HepG2 cells – cell-based, JC-1 fluorescence, 24 h, 100 nL compound, profiling panel (AID 1167). Also: test concentration not given here. The following applies: HepG2 mitochondrial potential, higher = more signal.
The nature of test [7]: JC-1 mitochondrial signal, unstimulated adipocytes – cell-based, JC-1 fluorescence, 3T3-L1 adipocytes, 24 h, 100 nL compound, profiling panel (AID 1168). Also: test concentration not given here. The following applies: JC-1 mitochondrial fluorescence, higher = more signal, called active from +8 up or from −8 down.
Test [8] is described as follows: JC-1 mitochondrial signal, unstimulated myeloma cells – cell-based, JC-1 fluorescence, RPMI8226, 24 h, 100 nL compound, profiling panel (AID 1169). Also: test concentration not given here. The following applies: JC-1 mitochondrial potential fluorescence, higher = more signal.
Test [9] can be described thus: JC-1 mitochondrial signal, unstimulated MM1S myeloma – cell-based, JC-1 fluorescence, 24 h, 100 nL compound, profiling panel (AID 1170). Also: test concentration not given here. As to conditions: MM1S mitochondrial potential, higher = more signal.
A short description of test [10]: resazurin metabolic signal in A549 cells – cell-based, resazurin fluorescence, 24 h, PK04 Diversity Set, profiling panel (AID 1171). Also: test concentration not given here. As to conditions: A549 viability, higher = more signal, called active from +8 up or from −8 down.
Test [11] is described as follows: resazurin metabolic signal in HepG2 cells – cell-based, resazurin fluorescence, 24 h, PK04 Diversity Set, profiling panel (AID 1172). Also: test concentration not given here. As to conditions: HepG2 viability, higher = more signal. On the technique in general: Alamar Blue is a resazurin reagent that responds to reducing activity.
A short description of test [12]: budding yeast growth changes without added modifier – OD600, strain BY4716, 24 h, basal condition, primary screen (AID 1173). As to conditions: S. cerevisiae BY4716 growth, OD600, 24 h; higher = more signal, called active from +8 up or from −8 down.
Test [13] in a line: viability profiling in MM1S myeloma cells – cell-based, resazurin fluorescence, basal, 24 h, PK04 Diversity Set, profiling panel (AID 1174). Also: test concentration not given here. The following applies: higher = more signal, called active from +8 up or from −8 down.
Test [14] addresses Dihydroorotate dehydrogenase (quinone), mitochondrial (Plasmodium falciparum (isolate 3D7)) (UniProt Q08210). In words: inhibition of P. falciparum DHODH – biochemical, C-terminal His tag, absorbance 600 nm, primary screen (AID 1175).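 Also: recombinant parasite enzyme with a five histidine tag at its C terminus; test concentration not given here.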 As to conditions: PfDHODH enzyme, DCIP absorbance 600 nm; higher = more signal, called active from +8 up or from −8 down.
Test [15] is described as follows: inhibition of PAO1 biofilm formation – strain PAO1, LB-PBS medium, absorbance 600 nm, primary screen (AID 1176). Also: test concentration not given here. The following applies: P. aeruginosa PAO1 growth/biofilm, A600, 12 h; higher = more signal.
Test [16] is described as follows: growth modulation of vineyard yeast isolate – strain RM11-1a, OD600, basal, 24 h, primary screen (AID 1177).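 Also: cultures grown under basal conditions with no added stressor; test concentration not given here.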 As to conditions: S. cerevisiae RM11-1a growth, OD600, 24 h; higher = more signal, called active from +8 up or from −8 down.
A short description of test [17]: growth of efflux-deficient E. coli DRC39 – strain DRC39, OD650, 24 h, E. coli filamentation inducers, primary screen (AID 1178).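 Also: growth measured as culture turbidity by optical density at 650 nm; test concentration not given here.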 As to conditions: E. coli DRC39 acrAB, higher = more signal, called active from +8 up or from −8 down.
A short description of test [18]: growth of efflux-deficient E. coli DRC39 – strain DRC39, OD650, 48 h, E. coli filamentation inducers, primary screen (AID 1179).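 Also: screen aims at cell division blockers that make cells filament.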 The following applies: E. coli DRC39 delta-acrAB growth, higher = more signal, called active from +8 up or from −8 down.
Test [19] in a line: viability profiling in RPMI8226 myeloma cells – cell-based, resazurin fluorescence, basal, 24 h, PK04 Diversity Set, profiling panel (AID 1180).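 Also: RPMI8826 multiple myeloma cell line at 5000 cells per well; test concentration not given here.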 The following applies: higher = more signal.
Test [20] addresses E3 ubiquitin-protein ligase XIAP (Homo sapiens) (UniProt P98170). Nature of the test: small molecules binding XIAP protein – biophysical, small-molecule microarray, fluorescence 635 nm, primary screen (AID 1181).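 Also: score merges 667 nm emission and signal to noise over triplicate slides.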 The following applies: higher = more signal.

Chain of E3 ubiquitin-protein ligase XIAP (Homo sapiens) (P98170 whole entry, looked up): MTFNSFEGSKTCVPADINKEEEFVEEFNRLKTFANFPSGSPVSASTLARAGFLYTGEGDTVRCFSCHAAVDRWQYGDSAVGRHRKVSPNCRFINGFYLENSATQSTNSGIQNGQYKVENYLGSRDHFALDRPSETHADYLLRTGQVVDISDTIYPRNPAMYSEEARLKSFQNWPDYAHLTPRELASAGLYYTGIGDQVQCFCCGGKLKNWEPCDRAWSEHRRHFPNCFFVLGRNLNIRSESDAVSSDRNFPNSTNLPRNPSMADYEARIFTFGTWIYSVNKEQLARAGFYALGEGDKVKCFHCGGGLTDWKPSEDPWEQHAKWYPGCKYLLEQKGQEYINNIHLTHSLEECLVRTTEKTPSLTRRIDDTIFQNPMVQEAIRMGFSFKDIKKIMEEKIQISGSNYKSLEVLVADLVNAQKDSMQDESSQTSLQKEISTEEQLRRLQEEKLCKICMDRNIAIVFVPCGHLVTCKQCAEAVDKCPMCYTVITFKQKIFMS
Chain of Dihydroorotate dehydrogenase (quinone), mitochondrial (Plasmodium falciparum (isolate 3D7)) (Q08210 whole entry, looked up): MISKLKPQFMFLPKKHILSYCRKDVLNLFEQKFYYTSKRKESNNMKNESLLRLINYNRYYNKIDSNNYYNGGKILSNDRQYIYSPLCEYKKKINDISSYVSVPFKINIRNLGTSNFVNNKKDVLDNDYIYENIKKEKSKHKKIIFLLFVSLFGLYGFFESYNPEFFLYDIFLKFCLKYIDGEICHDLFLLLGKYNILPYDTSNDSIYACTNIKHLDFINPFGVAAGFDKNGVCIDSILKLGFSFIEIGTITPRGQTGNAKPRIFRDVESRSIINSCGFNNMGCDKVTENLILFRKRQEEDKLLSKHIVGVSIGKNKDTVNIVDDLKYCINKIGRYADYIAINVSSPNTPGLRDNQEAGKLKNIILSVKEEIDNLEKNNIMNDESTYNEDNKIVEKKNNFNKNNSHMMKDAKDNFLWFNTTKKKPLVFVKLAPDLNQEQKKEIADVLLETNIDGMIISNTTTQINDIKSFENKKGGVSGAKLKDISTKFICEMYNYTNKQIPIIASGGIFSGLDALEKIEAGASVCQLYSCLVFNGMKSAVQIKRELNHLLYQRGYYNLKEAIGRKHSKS

As for `COCCOC(=O)N1C(=O)[C@@]2(c3cc(C#CCCO)ccc31)[C@H](C(=O)Nc1nc3ccccc3s1)[C@H]1C(=O)O[C@H](c3ccccc3)[C@H](c3ccccc3)N1[C@@H]2c1ccccc1OCCO`, the z-score in test [1] was -0.216; in test [2] it was 0.121; in test [3] it was -1.1; in test [4], -0.965; in test [5], -0.333; in test [6], -3.13. Besides, the z-score in test [7] is -0.372 (inactive); in [8] it was -0.183; in [9], -0.744; in test [10] it was 0.513 (inactive); in test [11], 0.316; in test [12] it was 2.04 (inactive). Also, the z-score in [13] is -0.459 (inactive); in [15], 1.7 (inactive); in test [16], 1.91 (inactive); in test [17], -0.0306 (inactive); in test [18] it was -0.339 (inactive); in [19] it was -1.28. The composite z-score is 1.1 (inactive) in [14] and -0.115 in test [20].

With `NCCCCCNC(=O)[C@@H]1C[C@@H]2C(=O)NCC(=O)N2[C@@H]1c1cccc(OCCO)c1`, the z-score in test [1] was -0.507; in [2], 1.11; in [3], -0.531; in test [4], -0.686; in test [5] it was -0.947; in test [6], 1.5. For the same compound, the z-score in test [7] is -0.298 (inactive); in [8], 0.00435; in test [9] it was 0.53; in test [10], -0.505 (inactive); in [11] it was -0.727; in test [12], -0.202 (inactive). Further, the z-score was 0.584 (inactive) in test [13]; 1.29 (inactive) in [15]; 0.561 (inactive) in test [16]; -0.0625 (inactive) in [17]; -0.485 (inactive) in test [18]; 0.974 in test [19]. The composite z-score is -0.73 (inactive) in test [14] and 0.012 in test [20].

Take `COc1ccc(CCNC(=O)[C@@H]2c3ccccc3C(=O)N(Cc3cc(C(F)(F)F)cc(C(F)(F)F)c3)[C@H]2c2ccc(CO)cc2)cc1`: the z-score was 1.64 in test [1]; 1.58 in test [2]; 1.17 in [3]; -1.4 in test [4]; -0.35 in test [5]; 1.61 in test [6]. Also, the z-score in test [7] was -0.497 (inactive); in test [8], -0.0116; in test [9], 0.29; in [10], 0.349 (inactive); in [11], 0.317; in [12] it was -0.662 (inactive). Further, the z-score in test [13] is -0.295 (inactive); in test [15], 0.279 (inactive); in test [16], 0.864 (inactive); in [17], 0.619 (inactive); in [18], 0.591 (inactive); in [19], 0.451. For the same compound, the composite z-score was -0.928 (inactive) in [14] and -0.213 in [20].

As for `CCOC(=O)C[C@H]1[C@H](OC(=O)c2cc3ccccc3oc2=O)[C@@H](NC(=O)c2ccc(-c3ccccc3)cc2)c2cc(OCCCO)ccc2N1C(=O)c1ccc2ccccc2n1`, the z-score in [1] is 0.224; in test [2], 0.198; in test [3], 1.25; in test [4], 0.0181; in test [5], 0.624; in test [6], 0.259. In addition, the z-score was -0.023 (inactive) in [7]; 0.174 in test [8]; -0.122 in test [9]; 0.73 (inactive) in [10]; 0.867 in test [11]; 0.753 (inactive) in test [12]. Further, the z-score in [13] was 0.389 (inactive); in [15], -0.0218 (inactive); in test [16] it was 1.54 (inactive); in test [17], 0.97 (inactive); in test [18], 0.211 (inactive); in test [19], 0.0692. The composite z-score is -0.0286 (inactive) in [14] and 0.023 in test [20].

Take `CCOC(=O)C1=CC[C@@H](c2cccc(Cl)c2)N(S(=O)(=O)c2ccc(C)cc2)C1`: the z-score was -0.236 in test [1]; 0.472 in [2]; 0.46 in test [3]; -1.14 in test [4]; -0.789 in [5]; 0.584 in test [6]. Besides, the z-score is 1.34 (inactive) in [7]; -0.043 in test [8]; -0.51 in [9]; -0.617 (inactive) in test [10]; -0.36 in [11]; 0.255 (inactive) in test [12]. In addition, the z-score in [13] is -0.347 (inactive); in test [15] it was -0.405 (inactive); in [16], -0.188 (inactive); in test [17], 0.242 (inactive); in [18] it was 1.2 (inactive); in test [19] it was -0.277. Besides, the values for the composite z-score in test [14] and in test [20] were -1.54 (inactive) and -0.149, respectively.

For `COc1ccc(C(O)C2C=CC3C(=O)N(c4ccccc4)C(=O)C3N2Nc2ccc([N+](=O)[O-])cc2)cc1` (stereo not given), the z-score in [1] is -0.27; in [2] it was -1.06; in test [3], 0.168; in test [4], -0.495; in [5] it was 0.0223; in test [6] it was -0.378. Besides, the z-score is -1.52 (inactive) in test [7]; 0.0302 in [8]; -0.909 in [9]; 0.0404 (inactive) in test [10]; -0.724 in [11]; 0.402 (inactive) in test [12]. In addition, the z-score is -0.754 (inactive) in test [13]; 0.837 (inactive) in test [15]; 0.613 (inactive) in test [16]; -1.2 (inactive) in [17]; -0.996 (inactive) in [18]; -0.502 in test [19]. The composite z-score in test [14] was -0.0727 (inactive); in test [20], 0.21.

Turning to `COc1cc2c(cc1OC)CN(C(=O)[C@@H]1[C@H]3C(=O)O[C@H](c4ccccc4)[C@H](c4ccccc4)N3[C@H](c3ccc(OCCO)cc3)[C@@]13C(=O)Nc1ccc(C#CC4(O)CCCCCC4)cc13)CC2`, the z-score in [1] is 2.93; in [2], 1.72; in test [3], 0.988; in [4] it was -0.0788; in test [5], 0.792; in test [6], -0.555. Also, the z-score in test [7] was 0.601 (inactive); in [8] it was -0.831; in test [9], -1.3; in [10], 0.36 (inactive); in [11], 0.61; in test [12], -0.257 (inactive). Moreover, the z-score in test [13] is 0.341 (inactive); in test [15], 4.2 (inactive); in [16], 2.82 (inactive); in [17], 0.312 (inactive); in test [18], 0.854 (inactive); in test [19] it was -0.221. The values for the composite z-score in [14] and in [20] were -1.3 (inactive) and -0.0382, respectively.

Regarding `CN1C(=O)C2C=CC(C(O)COCc3ccccc3)N(N(c3ccccc3)c3ccccc3)C2C1=O` (stereo not given), the z-score in test [1] is 1.52; in test [2] it was -1.5; in [3], 0.688; in test [4], -3.79; in test [5] it was -3.67; in [6], 0.0589. In addition, the z-score is -1.12 (inactive) in test [7]; -0.974 in test [8]; -1.34 in [9]; 0.419 (inactive) in [10]; 0.669 in test [11]; -2.9 (inactive) in [12]. Moreover, the z-score is -0.902 (inactive) in test [13]; 1.04 (inactive) in test [15]; 0.591 (inactive) in test [16]; 0.202 (inactive) in test [17]; 0.0087 (inactive) in test [18]; -0.861 in test [19]. The composite z-score is -0.0748 (inactive) in test [14] and 0.0537 in test [20].

As for `COc1ccc([Si](C)(C)[C@H]2[C@H](CCn3cc([C@H](O)c4ccccc4)nn3)O[C@@]3(C(=O)N(Cc4ccc(N5C(=O)c6cccc7cccc5c67)cc4)c4ccccc43)[C@@H]2C)cc1`, the z-score in test [1] was 0.332; in test [2], -0.488; in test [3] it was 1.02; in test [4], -0.702; in test [5], -0.74; in [6] it was 1.58. Moreover, the z-score in test [7] is -0.526 (inactive); in test [8], -0.296; in [9], 0.516; in [10] it was -1.26 (inactive); in test [11] it was -0.0876; in test [12] it was 0.0957 (inactive). Also, the z-score was -1.96 (inactive) in test [13]; 1.03 (inactive) in test [15]; 1.26 (inactive) in test [16]; 1.57 (inactive) in test [17]; 1.45 (inactive) in [18]; -0.761 in [19]. Moreover, the composite z-score in [14] was 0.468 (inactive); in [20], -0.031.
